From PubChem BioAssay
Calls of active or inactive are those of the source. The rule behind the calls is not given here.

The molecules below were run against Protein kinase 7 (PK7), Plasmodium falciparum 3D7 (PF3D7_0213400) (UniProt Q7YTF7) (assay: inhibition of Plasmodium PK7 catalytic activity – biochemical, TCAMS antimalarial set, Kinase-Glo luminescence (AID 1159587)). Details: recombinant PfPK7, Kinase-Glo ATP depletion luminescence.
Sequence of Protein kinase 7 (PK7), Plasmodium falciparum 3D7 (PF3D7_0213400) (Q7YTF7 1-343): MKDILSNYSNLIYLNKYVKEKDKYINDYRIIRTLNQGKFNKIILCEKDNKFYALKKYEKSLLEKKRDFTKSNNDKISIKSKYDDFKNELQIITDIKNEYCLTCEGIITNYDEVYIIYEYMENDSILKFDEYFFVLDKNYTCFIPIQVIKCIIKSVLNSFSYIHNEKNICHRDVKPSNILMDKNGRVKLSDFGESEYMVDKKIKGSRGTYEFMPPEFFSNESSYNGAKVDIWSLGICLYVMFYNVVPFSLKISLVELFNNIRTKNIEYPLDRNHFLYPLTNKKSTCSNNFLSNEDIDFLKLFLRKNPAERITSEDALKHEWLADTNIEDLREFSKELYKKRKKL

outcome, inactive:
COc1cc(CNC2Cc3ccccc3C2)ccc1Oc1ccc2nc[nH]c2c1
CCCCCCNc1cc(C)nc(/N=C(\N)Nc2cccc(C(F)(F)F)c2)n1
Cc1ccc(-c2nc(Nc3ccncc3)c3ccccc3n2)s1
CC(C)CCN1CCCN(Cc2cccc(C(=O)Nc3ccc(C(C)(C)C)cc3)c2)CC1
O=C(Nc1ccc(-c2ccccc2)cc1)Nc1cccc(Cn2ncc(N3CCCNCC3)c(Cl)c2=O)c1
CN(C)c1ccc(-c2csc(C(=O)NCC3CCN(Cc4ccc(C(C)(C)C)cc4)C3)c2)cc1 (stereo not given)
CCCCCCN1CCC(NCc2cccc(C#N)c2)CC1
CC(NC(=O)c1ccc(O)c(-c2ccc(Cl)c(Cl)c2)c1)C(=O)NCCN1CCOCC1 (stereo not given)
O=C(Nc1cc(F)cc(F)c1)N1CCOC(CCN2CCC3(CCc4ccccc43)CC2)(c2ccc(Cl)c(Cl)c2)C1 (stereo not given)
O=C(Nc1ccc(OC2CCN(Cc3ccc(F)cc3)CC2)c(Cl)c1)c1ccccc1
O=C(NCCCCN1CCC(c2ccc3c(c2OCCO)CCCC3)CC1)c1ccc(-c2ccc(C(F)(F)F)cc2)cc1
O=C(Nc1ccccc1)N(Cc1cccc(-c2ccc(CNCCc3ccccc3)cc2)c1)C1CCN(Cc2ccccc2)CC1
O=C(/C=C/c1cccc(Cl)c1)N1CCC(C(O)CN2CCC3(CC2)CN(C(=O)/C=C/c2cccc(Cl)c2)c2ccccc23)CC1 (stereo not given)
COc1ccc(Cc2nc(N=C(N)Nc3ccccc3)ccc2OC)cc1
Cc1cc(Cl)ccc1NC(=O)NCCCCCN1CCC(c2c[nH]c3ccccc23)CC1
